The text below walks through data of PubChem BioAssay (EPA / NIEHS).

Molecules are shown by their SMILES. Active and inactive are the calls of the source. The calls were made as follows: active = hit-call score of the fitted dose curve at least 0.9, where 1 is the maximum; inactive = score below 0.9.

The assay in a line: CCTE_Shafer_MEA_acute_interburst_interval_mean: CCTE's Neural Acute Assay for Mean Interburst Interval, Shafer Lab (AID 2284016).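 Also: percent change of mean interburst interval versus each well's own pre-dose baseline.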 The procedure:
CCTE_Shafer_MEA_acute assay is conducted using Axion Biosystems 48 well microelectrode array (MEA) plates and Maestro recording system. Each well of the MEA plate contains a grid of 16 microelectrodes embedded in the culture surface. Electrically active cells, such as neurons, can be cultured over the electrodes, and electrical activity in these cells can be recorded extracellularly. The spontaneous firing of neurons is captured from each electrode on a microsecond timescale providing both temporally and spatially precise data. […] The CCTE_Shafer_MEA_acute assay uses primary cultures of rat cortical neurons. As these cultures mature over time, neural networks develop functional activity and form cohesive networks in which electrical activity can be highly coordinated. Baseline 40-minute recordings are made on days post-plating 13 or 15, followed by a secondary 40-minute recording after chemical exposure.CCTE_Shafer_MEA_acute_interburst_interval_mean is a component of the CCTE_Shafer_MEA_acute assay. It measures the average time between the start of consecutive single-electrode bursts (temporally-clustered groups of action potential firing) during a recording in a microelectrode array (MEA) using Axion Biosystems Maestro 768 channel amplifier with the AxIS adaptive spike detector. The recordings before and after chemical treatment are used to calculate a percent change in the mean inter-burst interval in each well.Data from the assay component CCTE_Shafer_MEA_acute_interburst_interval_mean was analyzed into 1 assay endpoint. This assay endpoint, CCTE_Shafer_MEA_acute_interburst_interval_mean, was analyzed in the negative analysis fitting direction relative to DMSO as the negative control and baseline of activity. Using a type of functional reporter, gain or loss-of-signal activity can be used to understand electrical activity.
Spontaneous activity in the cortical cultures was recorded using an Axion Biosystems Maestro 768 channel amplifier and Axion Integrated Studios (AxIS) v1.8 (or later) software. The amplifier recorded from all channels simultaneously (gain = 1200 x; sampling rate = 12.5 kHz/channel): raw signals were filtered with a Butterworth band-pass filter (300-5000 Hz), which filters out slower local field potentials leaving only fast potentials, i.e., "spikes", arising from extracellular currents associated with action potentials (Pine 2006; Wheeler and Nam 2011). On-line spike detection of filtered signals was conducted with the AxIS adaptive spike detector, using a threshold of 8x the root mean squared (rms) noise on each channel. Any electrodes with rms noise levels greater than 5 uV were grounded (e.g., no data were recorded). Once grounded, an electrode was grounded for the duration of the experiment. All recordings were conducted at 37 C. Wells were deemed usable if on the day of the exposure >/= 10 electrodes were active (defined as >/= 5 spikes/min). On DIV 13 or 15, a minimum of three wells from one cortical culture preparation were treated with each compound (0.03-40 uM). Prior to recording baseline activity, each mwMEA plate was placed in the Maestro at 37 C and allowed to sit for 20 min while firing rates stabilized. Baseline activity (40 min) was recorded before the addition of each compound. An additional 40 min of spontaneous activity was recorded in the presence of each compound. Changes in network parameters relative to baseline were assessed following compound treatment.
With `CN(C)CCCN1c2ccccc2Sc2ccc(Cl)cc21`, the compound was classed as inactive. Same read-out and setting: the same measure for `OCC(CO)n1cnc(-c2ccc(F)cc2)c1-c1ccnc(Oc2ccccc2)n1`: “inactive”. `COC(=O)[C@H]1[C@H]2C[C@@H]3c4[nH]c5cc(OC)ccc5c4CCN3C[C@H]2C[C@@H](OC(=O)c2cc(OC)c(OC)c(OC)c2)[C@@H]1OC`: the AC50 (commonly the concentration giving half of the maximal activity seen) is 4.18 µM (active). In the case of `Oc1ccc(O)cc1`, the AC50 was 20 µM (active).

For `CCCC(=O)O`, the compound was classed as inactive. Regarding `COc1ccc(OC(F)(F)F)cc1CN[C@H]1CCCN[C@H]1c1ccccc1`, the AC50 was 7.18 µM (active). The same measure, in the same setting: in the case of `Cc1ccc(-c2cc(C(F)(F)F)nn2-c2ccc(S(N)(=O)=O)cc2)cc1` it was 5 µM (active). Turning to `c1ccc2occc2c1`, the outcome was inactive. With `CC(N)=O`, the compound was classed as inactive. The same measure, in the same setting: the same measure for `CSc1ccc(Oc2ccc(S(N)(=O)=O)cc2CN(C)C)cc1C`: “inactive”. On the same count and under the same terms, in the case of `CN(C)C(=O)NC1(c2ccccc2)CCN(CCC[C@]2(c3ccc(Cl)c(Cl)c3)CCCN(C(=O)c3ccccc3)C2)CC1` it was “inactive”; in that of `CC(C)NCC(O)c1ccc(O)c(O)c1` (stereo not drawn), “inactive”.

In the case of `O=C(N[C@@H](c1ccccc1)[C@@H]1CCCCN1)c1cccc(C(F)(F)F)c1Cl`, the half-maximal activity concentration (AC50) was 7.65 µM (active). For the compound `C/C=C/c1ccc(OC)cc1`, the result was inactive. As for `O=C1OC(c2ccc(O)cc2)(c2ccc(O)cc2)c2ccccc21`, the call was inactive.

Turning to `Cc1ccc(C(C)(C)C)c(O)c1`, the compound was called inactive.

For `CC1=C(C)S(=O)(=O)CCS1(=O)=O`, the call was inactive. For the compound `CN(C)C(=O)NC1(c2ccccc2)CCN(CC[C@@]2(c3ccc(F)c(F)c3)CN(C(=O)c3ccccc3)CCO2)CC1`, the outcome was inactive. As to `Nc1nc(=S)c2[nH]cnc2[nH]1`, the compound was classed as inactive. Still for that read-out and setting: in the case of `CCc1cc(C2=C(C(=O)O)N(c3ccccc3C(F)(F)F)S(=O)(=O)c3ccccc32)cc2c1OCO2` it was “inactive”. On the same count and under the same terms, in the case of `CCN(CC)CCOc1ccc(C(=C(Cl)c2ccccc2)c2ccccc2)cc1` it was “inactive”; in that of `Cc1cc(SC2=C(O)C[C@@](CCc3ccc(N)cc3)(C(C)C)OC2=O)c(C(C)(C)C)cc1CO`, “inactive”.

On to `O=C(O)CN(CC(=O)O)CC(=O)O`, for which the call was inactive. As to `NC(=Nc1ccccc1)Nc1ccccc1`, the AC50 is 1.27 µM (active). Turning to `Cc1c(C)c2c(c(C)c1O)CCC(C)(COc1ccc(CC3SC(=O)NC3=O)cc1)O2` (stereo not drawn), the compound was classed as inactive.

For `CCCCC(CC)COP(=O)(OCC(CC)CCCC)OCC(CC)CCCC` (stereo not drawn), the call was inactive. As for `Cc1cc(Cc2ccc(N)c(C)c2)ccc1N`, the AC50 was 35.7 µM (active). Turning to `CC(C)COC(=O)CCCCC(=O)OCC(C)C`, the outcome was inactive.
